This is one part of a sample in which hits are shown more often than they occur.
TDP1 cell CPT: growth inhibition of DT40 Tdp1-/-;hTDP1 cells with camptothecin (screen for TDP1 inhibitors). AID 686979. 420,000 tested, 12% active. chicken DT40 Tdp1-/-;hTDP1 cells + 20 nM CPT, ATP luminescence, 48 h. Potency, µM (doses to about 46.2 µM), inactives show at the top dose activity change, negative = growth inhibition, hits mostly inhibitors; note: potency is the fitted concentration of half-maximal effect; nearly all actives have a fitted effect of over 55% in size
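Chicken DT40 Tdp1-/- cells stably complemented with human TDP1 were seeded at 400 cells/well in medium containing 20 nM camptothecin, exposed to pin-transferred compounds, and grown at 37 °C for at least 48 hr. Viability was read as ATP luminescence.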
12-LOX inh: blocks human arachidonate 12S-lipoxygenase; 580,000 tested, 1.1% active; P18054; AID 1671190; purified 12hLO, xylenol orange hydroperoxide absorbance; Potency, µM (series often up to 108 µM), inactives show at the top dose activity change, negative = inhibition, actives largely listed as inhibitors; note: potency is the fitted concentration of half-maximal effect
Target sequence (P18054 whole entry, looked up): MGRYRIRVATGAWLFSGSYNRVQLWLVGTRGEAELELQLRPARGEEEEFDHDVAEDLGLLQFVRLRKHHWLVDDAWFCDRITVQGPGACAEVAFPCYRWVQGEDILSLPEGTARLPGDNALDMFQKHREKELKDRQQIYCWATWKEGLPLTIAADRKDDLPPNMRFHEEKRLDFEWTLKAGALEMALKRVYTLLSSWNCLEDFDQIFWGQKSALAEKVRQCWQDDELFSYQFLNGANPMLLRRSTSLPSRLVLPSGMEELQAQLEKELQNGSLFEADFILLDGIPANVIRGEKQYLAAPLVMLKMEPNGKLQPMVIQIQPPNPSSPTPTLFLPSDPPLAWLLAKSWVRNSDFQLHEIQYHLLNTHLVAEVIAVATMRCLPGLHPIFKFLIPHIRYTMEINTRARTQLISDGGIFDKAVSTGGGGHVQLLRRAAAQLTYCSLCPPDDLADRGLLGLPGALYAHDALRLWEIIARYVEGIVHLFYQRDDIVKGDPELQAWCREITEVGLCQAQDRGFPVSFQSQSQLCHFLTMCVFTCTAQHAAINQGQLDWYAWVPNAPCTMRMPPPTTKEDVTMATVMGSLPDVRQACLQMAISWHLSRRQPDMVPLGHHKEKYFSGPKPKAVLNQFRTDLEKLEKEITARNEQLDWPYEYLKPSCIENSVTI
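Purified human 12hLO (150 nM final) in 25 mM Hepes, 0.01% Triton X-100, pH 7.0 was preincubated 15 min at room temperature with compound. Then 40 uM arachidonic acid was added, 30 min. Hydroperoxide was read by Fe-XO absorbance ratio 573/405 nm.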
TDP1 cell noCPT: qHTS for Inhibitors of human tyrosyl-DNA phosphodiesterase 1 (TDP1): qHTS in cells in absence of CPT; DT40 Tdp1-/- hTDP1 cells, no CPT, ATP luminescence, 48 h; Potency, µM (highest dose often 46.2 µM), for the others: at the top dose activity change, negative = growth inhibition, usual class: inhibitors; 420,000 tested, 15% active; AID 686978, 2013; note: potency is the fitted concentration of half-maximal effect; nearly all actives have a fitted effect of over 55% in size
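Luminescent ATP content (CellTiter-Glo) served as the growth readout. Knockout chicken DT40 cells expressing human TDP1 were exposed to compounds without camptothecin for a minimum 48 hr at 37 °C.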
HT1080 IDH1KD tx: kills HT-1080 cells with IDH1 knockdown; 360,000 tested, 2% active; HT-1080 IDH1 knockdown viability, ATP luminescence, 48 h; Potency, µM (series often up to 46.1 µM), for the others: at the highest dose activity, negative = toxicity, actives largely listed as cytotoxic;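 note: potency is the fitted concentration of half-maximal effect; 0% = DMSO wells and -100% = cell-free medium wells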
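After a 2 h attachment period, IDH1KD HT-1080 cells took pin-transferred compound for 48 h at 37 °C; ATP-based luminescence after 10 min room-temperature reagent incubation reported viability.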
IL-1B inflam inh: inhibitors of inflammasome signaling (IL-1 beta secretion). THP-1 LPS/ATP IL-1B secretion, AlphaLISA, 16 h; stronger effect = lower value. activity change, % at 57.5 µM. 360,000 tested, 4.7% active. AID 743279; in the data active = activity change below about -50%; inconclusive = mostly about -30% to -49%
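Secreted IL-1B measured by AlphaLISA bead assay after 16 h compound exposure of THP-1 cells; compounds (final up to 57.5 uM) added 1 h before LPS (250 ng/mL) and ATP (1.25 mM) stimulation; lower signal means less secretion.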
HT1080-NT tox: kills 2HG-producing HT-1080-NT fibrosarcoma cells; HT-1080-NT fibrosarcoma viability, CellTiter-Glo ATP luminescence, 48 h; AID 686970; Potency, µM (top dose mostly 46.1 µM), without a hit: at the top dose activity, negative = less viability, hits mostly cytotoxic; 360,000 tested, 1.6% active;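 note: NT is the 2HG producing partner of a matched IDH1 knockdown line; potency is the fitted concentration of half-maximal effect; 0% = DMSO-treated cells and -100% = media-only wells without cells; nearly all actives have a fitted effect of over 55% in size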
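Fibrosarcoma NT cells, 750 per well in 5% FBS RPMI, were exposed to compound for 48 hours. Viability: CellTiter-Glo luminescence.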
The depositor's hits bear a star; i = inactive; ? = inconclusive; · = no result shown; ! = a repeat was not active; [ ] = another dose, or the depositor's remark. Unless noted, calls come from the whole dose curve; as a rule, active = well fitted curve in the direction sought with a large enough effect; inconclusive = small, poorly fitted or top-dose-only effect, or another doubt; inactive = no such curve, though single readings can be large; an effect the other way counts as inactive or inconclusive. Unless noted, % is set by controls: 0 for no effect and ±100 for the full control effect.

SMILES	TDP1 cell CPT	12-LOX inh	TDP1 cell noCPT	HT1080 IDH1KD tx	IL-1B inflam inh	HT1080-NT tox
Cc1ccc(NC(=O)Cn2c(-c3cnccn3)nc(C)c(CCO)c2=O)cc1	·	6.6%	·	·	·	·
COCCNc1nc(NCc2cccc(OC)c2)c2sccc2n1	14.6µM*	?	18.4µM*	-17.2%	-1.9	-1.2%
Cc1nc(SC(C)C(=O)NCC2CCCO2)c2cc(-c3ccccc3)sc2n1 (stereo not drawn)	14.6µM*	6.8%	14.6µM*	?	-63.1*	-8.7%
COc1ccc(COC(=O)c2cc([N+](=O)[O-])ccc2N2CCOCC2)cc1F	0.0231µM*	1.7%	0.0116µM*	0.0052µM*	0.6	0.0058µM*
COc1ccccc1N1CCN(CC(O)COc2ccc(C)c(C)c2)CC1 (stereo not drawn)	?	0.0%	-22.2%	-6.7%	-11.0	-7.6%
CCOC(=O)N1C(=O)[C@@](CC)(c2ccccc2)N1C(=O)OCC	8.2µM*	i	13µM*	2.3%	·	-6.3%
COc1cccc(C(=O)NCC(=O)N(C)CC(=O)Nc2cccc(F)c2)c1	·	-29.4%	·	·	·	·
COc1ccc(C(=O)n2nnc3ccccc32)cc1Br	16.4µM*	·	?	5.5%	-14.5	-2.1%
Cc1cc(C(=O)N/N=C/c2cccc([N+](=O)[O-])c2)c(C)n1-c1ccccc1	?	-29.6%	23.1µM*	-13.6%	-16.0	-0.8%
N#Cc1c2nc3ccccc3nc2n2cc(NC(=O)c3ccc(F)cc3)ccc12	4.11µM*	39.8µM*	4.61µM*	6.6%	-7.1	-1.6%
O=C(O)C1CCCN1c1ncnc2ccccc12 (stereo not drawn)	-36.8%	?	-10.2%	7.7%	22.9	0.0%
COCCNc1nc(NCc2ccc(C(C)C)cc2)c2sccc2n1	11.6µM*	?	11.6µM*	18.4µM*	-15.1	13µM*
CCOC(=O)c1cc(-c2ccco2)nc2c1c(C)nn2-c1cccc(Cl)c1	-28.3%	14.1µM*!	?	19.1%	9.3	1.2%
CN(C(=O)CSc1nc(-c2ccccc2)cn1N)C(c1ccccc1)c1ccccc1	20.6µM*	-23.7%	25.9µM*	?	?	?
CCOC(=O)c1[nH]c2ccc(Br)cc2c1NC(=O)CCN1CCC(C)CC1	?	0.0%	18.4µM*	?	-14.7	?
Cc1ccc(Cl)cc1NC(=S)NCCCSC1CCCCC1	?	35.5µM*	18.4µM*	18.4µM*	-100.6*	-29.8%
Cc1ccc(C(C)C)c(OCC(=O)Nn2c(C)nc3ccccc3c2=O)c1	-20.7%	?	6.51µM*	-4.8%	23.0	-2.9%
CCOC(=O)Cc1ccc(NC(=O)Nc2nnc(N(CC(C)C)CC(C)C)s2)cc1	·	-9.1%	·	·	·	·
CCC1=Nc2cc(C(=O)NC(C)c3ccccc3)ccc2Sc2ccc(Cl)cc21 (stereo not drawn)	16.4µM*	?	?	·	·	·
OC1(CN2CCCCC2)CCN(Cc2cnc(-c3ccccn3)nc2)C1 (stereo not drawn)	·	101.4%	·	·	·	·
Cc1cccc(C(C)C)c1NC(=O)c1ccc(Cl)cc1F	·	4.0%	·	·	·	·
COc1cc2c(cc1OC)C(COc1ccc(F)cc1)N(C(=O)Cc1ccccc1)CC2 (stereo not drawn)	?	0.3%	?	·	·	·
O=C(Nc1cccnc1)C1CCC(CNS(=O)(=O)c2cccc3nsnc23)CC1 (stereo not drawn)	-27.6%	-9.2%	?	-3.4%	-10.3	-4.4%
Cc1ccc(C)c(Nc2nc3ccccc3[nH]2)c1	-2.2%	3.7%	-28.1%	-8.8%	-94.3*	-8.1%
COc1ccc(OC)c(NC(=O)c2ccccc2NS(=O)(=O)c2cccc3cccnc23)c1	2.9%	i	29.1µM*	-1.8%	4.6	-4.0%
SMILES	TDP1 cell CPT	12-LOX inh	TDP1 cell noCPT	HT1080 IDH1KD tx	IL-1B inflam inh	HT1080-NT tox
O=C(Cn1nc2c(cc1=O)CCCCC2)N1CCN(CCc2ccncc2)CC1	·	29.1%	·	·	·	·
O=Cc1cccn1-c1ccccc1Cl	·	-35.3%	·	·	·	·
O=C(Nc1ccccc1)N1CCC2(CC1)CCN(C(=O)c1ccncc1)CC2	5.2%	5.2%[57.4 µM]	-3.0%	·	·	·
COc1ccc(-c2csc(C(O)c3ccccc3)n2)cc1 (stereo not drawn)	?	4.1%	?	-12.6%	12.3	16.9%
COc1cccc(CN2Cc3nc(-c4cc5ccccc5o4)ccc3OCC2=O)c1	·	2.7%[176 µM]	·	·	·	·
Cc1ccc(S(=O)(=O)/N=C(/Nc2ccc([N+](=O)[O-])cc2)c2ccccc2)cc1	2.0%	44.7µM*	?	-21.3%	11.7	-22.3%
CC1=NS(=O)(=O)N(C)C=C1C(=O)OCc1nc(-c2ccccc2F)no1	·	24.3%	·	·	·	·
COc1cc(Cl)ccc1OC1(C)CCN(Cc2ccc(-c3ccccn3)cc2)C1 (stereo not drawn)	?	?	14.6µM*	?	-12.9	16.4µM*
CN(Cc1ccccc1)C(=O)c1nc(-c2cccc3[nH]ccc23)no1	·	-25.6%	·	·	·	·
CCOc1ccc(C(=O)Nc2cccc(Cl)c2N2CCCC2)cc1	·	6.1%	·	·	·	·
COc1ccc(-c2nc(C3CC3)nc3c2CCN(CCC(C)C)CC3)cc1	·	3.7%[6.33 µM]	·	·	·	·
O=C(c1ccccc1[N+](=O)[O-])n1cnc2ccccc21	9.7%	-9.2%	-5.4%	1.0%	-9.3	-1.5%
COc1ccc(Nc2nc3cc(Cl)c(Cl)cc3n3cnnc23)cc1Cl	?	-0.3%	13µM*	·	·	·
CCC(C)(C)NC(=O)C(c1cccc(OC)c1OC)N(C(=O)CCC(=O)Nc1cc(C)on1)C(C)C (stereo not drawn)	-0.3%	11.3%	-14.7%	2.5%	11.7	0.5%
C[C@H]1CN([C@@H](C)CO)C(=O)c2cc(NS(=O)(=O)c3ccc(Cl)cc3)ccc2O[C@@H]1CN(C)CC1CCCCC1	?	?	?	-11.6%	-55.8*	-7.8%
N#Cc1c(C(F)(F)F)cc(-c2cccs2)nc1SCc1ccccc1F	?	1.7%	?	·	·	·
c1ccc(-c2csc(N3CCCCCC3)n2)cc1	-23.0%	-12.0%	?	8.7%	-0.9	10.6%
